The values that follow come from PubChem BioAssay (NCATS).

Each structure is given as a SMILES string. Results filed as inconclusive are left out. Values without a mark were called inactive. Active and inactive are the calls of the source. Calls follow the shape of the dose curve; as a rule, active = well fitted cell-killing curve with a large enough effect; inconclusive = small, poorly fitted or top-dose-only effect, or effect the other way; inactive = flat fitted curve, though single readings scatter. Where a SMILES comes first, the peptide text is derived from it. [ ]: non-standard residue; d: D form. dPhe(4-Cl) = N[C@H](Cc1ccc(Cl)cc1)C(=O)O; d2Nal = N[C@H](Cc1ccc2ccccc2c1)C(=O)O; dCit = NC(=O)NCCC[C@@H](N)C(=O)O; d3Pal = N[C@H](Cc1cccnc1)C(=O)O

What all share (experiment): Primary qHTS to identify gynecologic anti-cancer compounds using libraries of approved drugs and bioactive compounds (AID 1345084); also: nearly all actives have a fitted effect of over 55% in size
(qHTS replaces the single test concentration by a dilution series.)

Assay [1] has as its system C33A. The settings on record: Gynecologic cancer cell panel viability, ATPlite luminescence, 48 h; series mostly up to 57.5 µM. In a few lines:
(§1)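 ATP-based viability (ATPlite), 1,000 cells/well, 16 h pre-incubation, 48 h compound at 37 C, 5% CO2, 15 min RT before read.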
A general note: Cellular ATP, detected with luciferase, serves as a proxy for viable cell number.

The subject of assay [2] is CAOV3. The note with it: Gynecologic cancer cell panel viability, ATPlite luminescence, 48 h; series mostly up to 57.5 µM. In a few lines:
as §1

The test system of assay [3] is CASKI. The note with it: Gynecologic cancer cell panel viability, ATPlite luminescence, 48 h; series mostly up to 57.5 µM. In a few lines:
as §1

Assay [4] deals with Es-2. The settings on record: Gynecologic cancer cell panel viability, ATPlite luminescence, 48 h; series mostly up to 57.5 µM. The method, boiled down: as §1
In assay [5] the test system is HeLa. The note with it: Gynecologic cancer cell panel viability, ATPlite luminescence, 48 h; series mostly up to 57.5 µM. In a few lines:
as §1

Assay [6] has as its system Hek293T. The settings on record: Gynecologic cancer cell panel viability, ATPlite luminescence, 48 h, control line for the selectivity index; series mostly up to 57.5 µM. In a few lines: as §1
In assay [7] the test system is JEG-3. The note with it: Gynecologic cancer cell panel viability, ATPlite luminescence, 48 h; series mostly up to 57.5 µM. In a few lines:
as §1

For assay [8], the system named is OV90. The settings on record: Gynecologic cancer cell panel viability, ATPlite luminescence, 48 h; series mostly up to 57.5 µM. In a few lines:
as §1

The test system of assay [9] is PA-1. The note with it: Gynecologic cancer cell panel viability, ATPlite luminescence, 48 h; series mostly up to 57.5 µM. The method, boiled down: as §1
For assay [10], the system named is Tov-21-G. The settings on record: Gynecologic cancer cell panel viability, ATPlite luminescence, 48 h; series mostly up to 57.5 µM. In a few lines:
as §1

Assay [11] relates to Tov112D. The note with it: Gynecologic cancer cell panel viability, ATPlite luminescence, 48 h; series mostly up to 57.5 µM. In a few lines: as §1
Assay [12] relates to SKOV3. The settings on record: Gynecologic cancer cell panel viability, ATPlite luminescence, 48 h; series mostly up to 57.5 µM. In a few lines: as §1
% is scaled to controls: 0 for no effect and ±100 for the full control effect; potency is read from the fitted curve at half-maximal effect.

For `COC1=CC(=O)CC(C)C12Oc1cc(OC)cc(O)c1C2=O` (stereo unspecified), the Potency result in assay [1], in assay [2], in assay [3], in assay [4], in [5] and in [6] was “inactive” each time. In addition, the Potency result in [7], in assay [8], in assay [9], in [10] and in assay [11] was “inactive” each time.
For `CC(C)[C@@H]1C(=O)N(S(C)(=O)=O)[C@@H]2CCN(C(=O)/C=C/CN3CCCCC3)[C@H]21`, the Potency result in assay [1], in assay [2], in [3], in assay [4], in [5] and in assay [6] was “inactive” in each case. Further, the Potency entry in [7], in assay [8], in assay [9], in [10] and in assay [11] was “inactive” in each case.
Turning to `CC(=O)OC1CC2C3(C)CCC(OC(=O)CC(=O)O)C(C)(C)C3CCC2(C)C2(C)CCC(C3(C)CCC(=O)O3)C12` (stereo unspecified), the Potency result in assay [1], in [2], in assay [3], in assay [4], in [5] and in [6] was “inactive” each time. The Potency entry in assay [7], in [8], in assay [9], in assay [10] and in assay [11] was “inactive” throughout.
In the case of `CC(C)(C)OC(=O)N1CCC(OCc2nc(-c3ccncc3)no2)CC1`, the Potency entry in assay [1], in assay [2], in assay [3], in assay [4], in assay [5] and in assay [6] was “inactive” throughout. Moreover, the Potency entry in [7], in assay [8], in assay [9] and in assay [11] was “inactive” throughout.
`Cc1cc(C(=O)Nc2cccc(C(=O)Nc3cccc(C(F)(F)F)c3)c2)on1`: the Potency result in assay [1], in [2], in [3], in assay [4], in assay [5] and in assay [6] was “inactive” throughout. Also, the Potency entry in assay [7], in [8], in assay [9] and in assay [11] was “inactive” each time.
For the compound `CC(C)[C@@H](CS(=O)(=O)C(C)C)N1C(=O)[C@@](C)(CC(=O)O)C[C@H](c2cccc(Cl)c2)[C@H]1c1ccc(Cl)cc1`, the Potency result in [1], in [2], in assay [3], in assay [4], in assay [5] and in assay [6] was “inactive” in each case. Moreover, the Potency entry in [7], in assay [8] and in assay [11] was “inactive” each time. Further, in [9], the Potency was 4.47 µM (active).
For the compound `Nc1nc2c(c(N3CCNCC3)n1)CCC1=C2[C@@H]2CCCC[C@@H]2O1`, the Potency result in [1], in [2], in assay [3], in [4], in assay [5] and in assay [6] was “inactive” in each case. Besides, the Potency result in assay [7], in assay [8], in assay [12], in assay [10] and in assay [11] was “inactive” in each case.
In the case of `O=C1OCC(c2ccccc2)=C1Cc1ccccc1`, the Potency result in [1], in [2], in assay [3], in assay [4], in [5] and in assay [6] was “inactive” throughout. In addition, the Potency entry in assay [7], in assay [8], in assay [9], in [10] and in [11] was “inactive” in each case.
Turning to `CC(C)c1nnc(-c2ccc(-c3ccccc3)nc2)n1-c1cccc2nonc12`, the Potency entry in assay [1], in assay [2], in assay [3], in assay [4], in [5] and in assay [6] was “inactive” throughout. Besides, the Potency result in [7], in assay [8], in [9] and in assay [11] was “inactive” each time.
On to `CC1(C)C=CN2C(=O)C3=CCCN3C(=O)[C@@H]2C[C@@]12Nc1ccccc1C2=O`, for which the Potency entry in assay [1], in assay [2], in assay [3], in assay [4], in assay [5] and in [6] was “inactive” each time. Moreover, the Potency result in assay [7], in assay [8], in assay [9], in assay [10] and in [11] was “inactive” in each case.
On to `CC(=O)N[C@H](Cc1ccc2ccccc2c1)C(=O)N[C@H](Cc1ccc(Cl)cc1)C(=O)N[C@H](Cc1cccnc1)C(=O)N[C@@H](CO)C(=O)N[C@@H](Cc1ccc(O)cc1)C(=O)N[C@H](CCCNC(N)=O)C(=O)N[C@@H](CC(C)C)C(=O)N[C@@H](CCCN=C(N)N)C(=O)N1CCC[C@H]1C(=O)N[C@H](C)C(N)=O` (Ac-[d2Nal][dPhe(4-Cl)][d3Pal]SY[dCit]LRP[dA]-NH2), for which the Potency entry in [1], in assay [2], in [3], in assay [4], in assay [5] and in assay [6] was “inactive” throughout. The Potency result in [7], in assay [8], in [9], in assay [10] and in assay [11] was “inactive” throughout.
As to `CC(NC(=O)CCc1nc2ccccc2c(=O)[nH]1)c1ccccc1` (stereo unspecified), the Potency result in assay [1], in assay [2], in assay [3], in assay [4], in assay [5] and in [6] was “inactive” throughout. Besides, the Potency entry in assay [7], in [8], in [9], in [10] and in assay [11] was “inactive” in each case.
Turning to `CC(=O)C1=C(C)N(c2cccc(C(F)(F)F)c2)C(=O)N[C@H]1c1ccc(C#N)nc1`, the activity change, negative = cytotoxicity is 16.9% [at 11.6 µM] in assay [1]; 8.36% [at 11.6 µM] in assay [2]; 11.8% [at 11.6 µM] in assay [3]; 6.68% [at 11.6 µM] in assay [4]; 11% [at 11.6 µM] in assay [5]; -1.04% [at 11.6 µM] in assay [6]. The activity change, negative = cytotoxicity in [7] was -3.38% [at 11.6 µM]; in assay [8] it was 5.76% [at 11.6 µM]; in assay [12] it was 12.1% [at 11.6 µM]; in assay [10], 3.34% [at 11.6 µM]; in assay [11] it was -8.52% [at 11.6 µM].
For `O=C(Nc1c(-c2cccs2)nc2ccccn12)c1ccc(Cl)cc1`, the Potency entry in assay [1], in assay [2], in assay [3], in assay [4], in assay [5] and in assay [6] was “inactive” each time. Moreover, the Potency result in [7], in assay [8], in assay [9] and in [11] was “inactive” throughout.
On to `NC(=O)c1csc(C2OC(CO)C(O)C2O)n1` (stereo unspecified), for which the Potency entry in assay [1], in assay [2], in assay [3], in assay [4], in assay [5] and in assay [6] was “inactive” each time. For the same compound, the Potency result in [7], in assay [8], in assay [12], in assay [10] and in assay [11] was “inactive” throughout.
As to `C=C(C(=O)O)C1CC2=C(C)CCCC2(C)C[C@@H]1O` (stereo partly specified), the Potency entry in assay [1], in [2], in assay [3], in [4], in assay [5] and in assay [6] was “inactive” in each case. The Potency result in assay [7], in assay [8], in assay [12], in assay [10] and in assay [11] was “inactive” each time.
